Laboratory results as given in PubChem BioAssay AID1159580 (chemical genetic matrix, 2015).
Hit rate of the full screen: of about 5,500 compounds, about 2,000 (36%) were called active. About 18% were inconclusive and are not listed. Some of the results follow. A number with no mark means an inactive call. Cut-off read from the data, not from the text of the source: active = normalized growth mostly below about 0.91 (no sharp cut-off); inconclusive = no clear call, values can overlap the other calls; inactive = mostly above about 0.92.

Assay: chemical genetic growth profiling, strain panel (AID 1159580);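 note: tested at 20 µM; growth read once vehicle control cultures reached saturation at 30 °C; 1 = growth at the plate median or of vehicle wells; lower values mean less growth of the strain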
Conditions: S. cerevisiae deletion strains, growth OD
[1] = locus YAL040C, strain CLN3, hits give low values
[2] = locus YCL061C, strain MRC1 (second series), hits give low values
[3] = locus YER002W, strain NOP16, hits give low values
[4] = locus YGR078C, strain PAC10, hits give low values
[5] = locus YNL153C, strain GIM3, hits give low values
[6] = locus YNL175C, strain NOP13, hits give low values
[7] = locus YNL197C, strain WHI3, hits give low values
[8] = locus YNL224C, strain SQS1, hits give low values
[9] = locus YNL322C, strain KRE1, hits give low values
[10] = locus YOR083W, strain WHI5 (second series), hits give low values

| SMILES | normalized growth [1] | normalized growth [2] | normalized growth (locus YDR150W, strain NUM1, hits give low values) | normalized growth [3] | normalized growth [4] | normalized growth (locus YMR263W, strain SAP30, hits give low values) | normalized growth [5] | normalized growth [6] | normalized growth [7] | normalized growth [8] | normalized growth [9] | normalized growth [10] | normalized growth (locus YMR307W, strain GAS1, hits give low values) | normalized growth (locus YNL128W, strain TEP1, hits give low values) | normalized growth (locus YPL241C, strain CIN2, hits give low values) |
| --- | --- | --- | --- | --- | --- | --- | --- | --- | --- | --- | --- | --- | --- | --- | --- |
| OC(CN1CCN(c2cccc(Cl)c2)CC1)C(c1ccccc1)c1ccccc1 (stereo not given) | 0.979 | 0.986 | 0.985 | 1.19 [resistant] (active) | 1.01 | 0.997 | 0.992 | 1.09 | 0.992 | 1.01 | 0.97 | 1.17 [resistant] (active) |  |  |  |
| Clc1cccc(N2CCNCC2)c1 | 0.974 | 0.983 |  | 0.981 | 0.996 |  | 0.985 | 0.97 | 0.979 | 0.984 | 0.996 | 0.962 | 0.991 | 0.981 | 0.982 |
